Experimental data: PubChem BioAssay (NCI)
About 79,000 compounds went through this panel and 15% of them were active in at least one assay; those are over-represented in the sample as a whole. Values without a mark were called inactive. Active and inactive are the calls of the source. Rule as the data show it: active = growth inhibition above about 70%; inactive = the rest.

Tests used:
[1] = NCI Yeast Anticancer Drug Screen. Data for the rad50 strain (AID 155);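 also: 0% = growth of vehicle-only cultures of the same strain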; settings: S. cerevisiae rad50 strain growth inhibition, active compounds read high; at 50.0 µM unless noted
Summary of the method: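 Genetically altered yeast (DNA repair pathway); compound treatment; growth inhibition vs vehicle ctrl.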

[2] = NCI Yeast Anticancer Drug Screen. Data for the mec2-1 strain (AID 157); settings: S. cerevisiae mec2-1 strain, active compounds read high; at 50.0 µM unless noted
Summary of the method: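 Readout is yeast growth inhibition, normalised to vehicle-treated controls, in the mec2-1 strain exposed to compound.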

[3] = NCI Yeast Anticancer Drug Screen. Data for the sgs1 mgt1 strain (AID 161);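 also: 0% = growth of cultures given vehicle only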; settings: S. cerevisiae sgs1 mgt1 strain, active compounds read high; at 50.0 µM unless noted
Summary of the method: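 Yeast cells carrying a defined DNA-repair defect were exposed to test compounds. Growth inhibition was measured relative to vehicle-treated controls.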

[4] = NCI Yeast Anticancer Drug Screen. Data for the cln2 rad14 strain (AID 165);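 also: 0% = growth equal to vehicle treated cultures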; settings: S. cerevisiae cln2 rad14 strain, active compounds read high; at 50.0 µM unless noted
Summary of the method: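 Relative to vehicle controls, growth inhibition of compound-treated cln2 rad14 yeast was recorded.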

[5] = NCI Yeast Anticancer Drug Screen. Data for the bub3 strain (AID 167); settings: S. cerevisiae bub3 mutant strain, active compounds read high; at 50.0 µM unless noted
Summary of the method: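 Yeast carrying a defined mutation is treated with each compound, and growth is compared with that of vehicle-exposed cells to give inhibition.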

[6] = NCI Yeast Anticancer Drug Screen. Data for the mlh1 rad18 strain (AID 175); settings: S. cerevisiae mlh1 rad18 strain growth inhibition, active compounds read high; at 50.0 µM unless noted
Summary of the method: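 Test agents were incubated with a yeast strain of defined genotype (DNA damage repair defect). Inhibition of growth was derived by comparison with vehicle-exposed cultures.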

Structure (SMILES)	growth inhibition [1]	growth inhibition [2]	growth inhibition [3]	growth inhibition [4]	growth inhibition [5]	growth inhibition [6]
COc1ccc(/C(=N\NC(=S)NN)C(c2ccc(OC)cc2)C2C(=O)Oc3ccccc32)cc1 (centres undefined)	13.4%	5.85%	38.4%	-9.3%	12.7%	2.85%
CCC[N+](C)(C)CCC#N	-4.55%	10.9%	4.2%	-14%	17.1%	5.25%
O=c1[nH]n(Cc2ccccc2CCl)c2ccc([N+](=O)[O-])cc12	24.1%	13.3%	-10.8%	24%	4.1%	3.7%
COc1ccc(NC(=O)c2ccc(OC)cc2)cc1	0.7%	-8.9%	5.2%	1.95%	7.85%	-3.7%
O=C(O)CCSCCC(=O)O	-22.8%	-2.5%	-29.4%	-48.4%	-13.6%	22.4%
[N-]=[N+]=NC1(N=[N+]=[N-])C(=O)Nc2ccccc2C1=O (centres undefined)	15.5%	14.8%	2.55%	3.65%	-10.2%	12.6%
C=C(NC(=O)C(c1ccccc1)c1ccccc1)C(=O)O	21.6%	11.7%	-1.15%	-25.1%	-1.9%	17.4%
S=C1NCN2CCN(CC2)CNC(=S)C(=S)NCN2CCN(CC2)CNC1=S	39.2%	40.6%	13%	55.8%	48.9%	57.6%
Cc1cc(C)c(S(=O)(=O)Oc2ccccc2)c(C)c1	-14.9%	-7.15%	-8.5%	1.7%	11.8%	-36.7%
N#Cc1ccc(-c2ccc(C#N)cc2)cc1	-19.4%	-23.3%	-14.1%	9.05%	-20.1%	7.05%
O=S(=O)(CCCl)c1ccc(Br)cc1	51.6%	44.6%	56.7%	18.8%	39.4%	57.5%
COc1cccc(-c2cc(=O)c3cc(N4CCOCC4)ccc3[nH]2)c1	-35.9%	-27.9%	-22.9%	-2%	-40.9%	-58.2%
Cc1cc([N+](=O)[O-])ccc1P(=O)(O)O	8.55%	7.6%	0%	-0.65%	-3.8%	-7.95%
CCCCCOC(=O)C#CC(=O)OCCCCC	99.8% (active)	99.8% (active)	99.7% (active)	99.4% (active)	99.8% (active)	99.7% (active)
O=C(c1ccc(Cl)cc1)N1CCC(CCCc2ccccc2)CC1	-2.2%	3.45%	-4.3%	5.05%	12.8%	-3.2%
COC(=O)[C@]1(C)CCCC2(C)C1CC[C@H]1C=C(C)[C@H]3CCC12C3 (some centres undefined)	14%	12.2%	-25.1%	6.7%	-1.25%	15.7%
Cc1ncc(C(N)=S)c(N)n1	9.95%	-0.05%	-0.15%	-47.4%	-8.55%	14.3%
COc1ccc(C2c3cc4c(cc3C(O)C3CCC(=O)N23)OCO4)cc1 (centres undefined)	-31.6%	3.3%	-17.2%	-1.25%	-7.4%	-15.1%
C=CCONC(=O)c1ccc(Cl)cc1	0.5%	1.75%	-4.2%	-5.5%	-19.2%	27.3%
CC(Nc1ncc2c(n1)-c1ccccc1OC2)C(=O)O (centres undefined)	-2.45%	2.1%	-11.4%	-7.8%	-31.4%	16.3%

Structure (SMILES)	growth inhibition [1]	growth inhibition [2]	growth inhibition [3]	growth inhibition [4]	growth inhibition [5]	growth inhibition [6]
O=C1OCC/C1=C\c1ccc2c(c1)OCO2	40.4%	-26.5%	20%	-2.85%	-10.2%	-2.4%
O=C(NNC(=O)c1ccc(Cl)c(Cl)c1)c1ccccc1	-13.8%	3.1%	-6.05%	-7.95%	2.75%	-15.9%
O=C(O)CNOCN1C(=O)c2ccccc2C1=O	11.6%	-1.25%	13.3%	-21.6%	-16%	14.4%
CC(Oc1c(Cl)cc(Cl)cc1Cl)C(=O)O (centres undefined)	-13.7%	-51.8%	-8.6%	12.8%	-34.9%	-15.8%
Cc1cc(Nc2nnc(-c3cccnc3Oc3ccccc3)s2)ccc1Br	1.25%	-6.85%	-11.6%	16.7%	0.5%	-5.35%
COc1cc(O)c(C(=O)/C=C/c2ccccc2)c(OC)c1	1.05%	-12.1%	27.1%	15.6%	15.1%	-21.4%
CC(=O)NC(CCC(=O)O)C(=O)O (centres undefined)	-0.55%	-14.9%	-7.15%	-6.2%	-20.1%	-1.6%
CC(Cl)(c1ccccc1)C1OCCO1 (centres undefined)	1.75%	19.9%	8.1%	-20.9%	-5.9%	-1.5%
O=CNNc1nn2cnnc2c2ccccc12	-1%	9.95%	-6.55%	11.9%	-16.6%	9.6%
CC(=O)CC(=O)Nc1ccc(OS(N)(=O)=O)cc1	-9.55%	-22.4%	1.95%	3.1%	2.3%	-15.2%
S=c1[nH]nc(-c2ccccc2Cl)o1	-47.9%	-17.7%	-47.8%	-21.2%	-4.75%	-66.2%
CC(=O)Nc1cc([N+](=O)[O-])cc([N+](=O)[O-])c1O	-7.5%	-6.95%	-1.6%	-24.8%	-10.8%	7.2%
O=C(O)c1cc([N+](=O)[O-])cc([N+](=O)[O-])c1-c1ccccc1	-10.4%	-2.6%	6.2%	-13.4%	44.6%	-10%
COc1ccc(C=Nc2ccccc2C(=O)O)cc1	0.2%	7.1%	0.65%	-41.9%	24.3%	5.9%
Fc1ccccc1C1SCc2nc3cc4ccccc4cc3n21 (centres undefined)	-33.6%	-17.8%	0.95%	-1.45%	-0.95%	40%
NC(=O)Nc1ccc(/C=C\c2ccnc3ccccc23)cc1	-19.7%	2.5%	4.95%	-31.9%	-15.9%	-9.45%
CC1=C2CC(C)(C)/C=C\C(=O)/C(C)=C\C3=C[C@H](C)C[C@]3(O2)C1=O	60.8%	71.2% (active)	72.8% (active)	40.4%	64.4%	79.8% (active)
CS(=O)(=O)CS(C)(=O)=O	18.9%	6.15%	8.2%	14.5%	0.25%	27.9%
Nc1cnccc1N1CCN(c2cccc3ccccc23)CC1	99% (active)	99.3% (active)	99.2% (active)	98.8% (active)	98.4% (active)	99% (active)
